Records with an inconclusive call do not appear. The source made the active and inactive calls. How the source made its calls, unless noted: active means hit-call score of the fitted dose curve at least 0.9, where 1 is the maximum; inactive means score below 0.9.
Key:
[1] = CCTE_Simmons_MITO_inhib_resp_rate: CCTE's HepG2 Seahorse XF Respirometric Screening Assay at Inhibited Respiratory State [full ETC block], Simmons Lab (AID 2284006); settings: actives raise or lower the signal
Method in brief: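 Compound injected onto HepG2 cells (125 nM–100 uM final, 7 points); FCCP then rotenone/antimycin A added. Oxygen consumption read every 6 min (3 min mix, 3 min measure) for 72 min. Inhibited-state OCR fitted against DMSO.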

[2] = CCTE_Simmons_MITO_viability: CellTiter-Glo Viability Assessment for CCTE's HepG2 Seahorse XF Respirometric Screening Assay [post-hoc], Simmons Lab (AID 2284007; active means hit-call score of the fitted dose curve at least 0.9, where 1 is the maximum;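 on AC50: cells exposed to chemical for 90 min before the ATP read; actives lower ATP signal relative to DMSO baseline meaning reduced viability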)
Method in brief: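 After the Seahorse oxygen-consumption sequence (basal, FCCP, rotenone/antimycin A; 72 min total), HepG2 viability was scored as ATP content by bioluminescence. Chemicals ran at seven concentrations up to 100 uM final for 90 min.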

[3] = CCTE_Shafer_MEA_acute_spike_number: CCTE's Neural Acute Assay for Total Number of Spikes, Shafer Lab (AID 2284008);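 on AC50: curve fitted for decrease in spike count so AC50 reflects inhibitors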
Method in brief: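 Using an adaptive detector set to 8x rms noise, spikes were counted in 40-min windows before and after compound addition (0.03-40 uM) to rat cortical networks at 37 C; the well-level change from baseline was analysed relative to DMSO.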

[4] = CCTE_Shafer_MEA_acute_firing_rate_mean: CCTE's Neural Acute Assay for Mean Firing Rate, Shafer Lab (AID 2284009);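 further: analyzed for loss of signal so actives lower firing rate relative to DMSO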
Method in brief: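 Percent change in well-mean firing rate was derived from extracellular spikes detected at 8x rms noise (300-5000 Hz band-pass) before and after a 40-min compound exposure. Cultures were primary rat cortical neurons, tested at 0.03-40 uM.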

[5] = CCTE_Harrill_HTTr_Viability_MCF7: CCTE's 6-hour Cell Viability Assessment for the High-Throughput Transcriptomics (HTTr) Platform, in MCF-7 cells cultured in DMEM + 10% fetal bovine serum, Harrill Lab (AID 2284010)
Method in brief: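 Cells were dosed with chemicals in an eight-point dilution series, imaged 6 hours later for propidium iodide uptake, and the endpoint was analyzed by bidirectional fitting against DMSO as negative control.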

[6] = CCTE_Harrill_HTTr_CellCount_MCF7: CCTE's Cell Proliferation Assessment for the High-Throughput Transcriptomics (HTTr) Platform, Harrill Lab (AID 2284012; active means hit-call score of the fitted dose curve at least 0.9, where 1 is the maximum;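 further: count of Hoechst-stained nuclei per well by high-content imaging in MCF-7 cells; cells exposed to compound for six hours; intended direction is loss of nuclei count meaning fewer cells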)
Method in brief: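 Chemicals in eight-point dilution series are added to MCF-7 cells for six hours, nuclei are stained with Hoechst and imaged, and per-well nuclei counts are fitted in both directions relative to DMSO controls.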

[7] = CCTE_Shafer_MEA_acute_burst_number: CCTE's Neural Acute Assay for Single-Electrode Bursts, Shafer Lab (AID 2284013)
Method in brief: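 Spontaneous network activity of primary rat cortical neurons was recorded extracellularly on microelectrode arrays at 37 C, with 40-min periods before and during exposure to 0.03-40 uM compound on DIV 13 or 15.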

[8] = CCTE_Shafer_MEA_acute_burst_duration_mean: CCTE's Neural Acute Assay for Mean Burst Duration, Shafer Lab (AID 2284014);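 further: hits are decreases in mean burst duration relative to DMSO controls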
Method in brief: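 Read-out is the per-well percent change in mean burst duration (first to last spike within a single-electrode burst) between 40-min recordings before and after compound. Cultures were primary rat cortical neurons on MEAs, dosed at 0.03-40 uM on DIV 13 or 15.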

[9] = CCTE_Shafer_MEA_acute_per_burst_spike_number_mean: CCTE's Neural Acute Assay for Average Number of Spikes Per Burst, Shafer Lab (AID 2284015);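 further: hits are decreases in mean spikes per burst versus baseline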
Method in brief: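 Primary rat cortical neurons on 48-well MEA plates, treated on DIV 13 or 15 at 0.03-40 uM. Spontaneous activity recorded 40 min before and 40 min after compound at 37 C; percent change in mean spikes per single-electrode burst per well, fitted in the loss direction versus DMSO.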

[10] = CCTE_Shafer_MEA_acute_interburst_interval_mean: CCTE's Neural Acute Assay for Mean Interburst Interval, Shafer Lab (AID 2284016);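 further: percent change of mean interburst interval versus each well's own pre-dose baseline; curves fitted for decrease in interburst interval relative to DMSO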
Method in brief: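 Primary rat cortical neurons on 16-electrode MEA wells were recorded 40 min at baseline on DIV 13 or 15, then 40 min after compound (0.03-40 uM), at 37 C. Value is percent change in mean interburst interval per well, DMSO as negative control.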

[11] = CCTE_Shafer_MEA_acute_burst_percentage_mean: CCTE's Neural Acute Assay for Percentage of Spikes in a Burst, Shafer Lab (AID 2284017);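 on AC50: curve fitted for loss of signal so potency reflects decreased burst percentage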
Method in brief: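 Primary rat cortical neurons on 16-electrode MEA wells; 40 min baseline recorded at DIV 13 or 15, then 40 min after compound (0.03-40 uM) at 37 C. Well-mean fraction of spikes in single-electrode bursts; percent change from baseline, DMSO as negative control.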

[12] = CCTE_Shafer_MEA_acute_burst_percentage_std: CCTE's Neural Acute Assay for Standard Deviation of Burst Percentage, Shafer Lab (AID 2284018);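 further: fitted in the negative direction so actives lower burst percentage SD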
Method in brief: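 Value is percent change from baseline in the across-electrode SD of spikes-in-bursts percentage, wells with >/= 10 active electrodes. Acute 40-min exposure to 0.03-40 uM on DIV 13 or 15 rat cortical cultures, recorded at 37 C after 40-min baseline.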

[13] = CCTE_Shafer_MEA_acute_per_network_burst_spike_number_mean: CCTE's Neural Acute Assay for Average Number of Spikes in a Network Burst, Shafer Lab (AID 2284019)
Method in brief: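 Read-out is mean spike count per network burst, taken as percent change between a 40-min pre-exposure and a 40-min post-exposure recording per well. Rat primary cortical neurons on MEAs at 37 C, DIV 13 or 15; compounds at 0.03-40 uM.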

[14] = CCTE_Shafer_MEA_acute_per_network_burst_spike_number_std: CCTE's Neural Acute Assay for Standard Deviation of Number of Spikes in a Network Burst, Shafer Lab (AID 2284020);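 further: fitted for decrease in spike-number SD versus DMSO so actives lower it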
Method in brief: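 Spontaneous network activity of primary rat cortical neurons is recorded extracellularly before and after a 40-min compound exposure (0.03-40 uM) at 37 C. The endpoint is the well's percent change in burst spike-number SD.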

[15] = CCTE_Shafer_MEA_acute_per_network_burst_electrodes_number_mean: CCTE's Neural Acute Assay for Mean Number of Electrodes in a Network Burst, Shafer Lab (AID 2284021);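 further: curves fitted for decreases only so hits reduce electrodes per burst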
Method in brief: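 Percent change from baseline in average electrode count per network burst, rat cortical cultures on 48-well MEAs; 40-min recordings each side of exposure, DIV 13 or 15; threshold 8x rms noise; DMSO as negative control.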

[16] = CCTE_Shafer_MEA_acute_network_burst_percentage: CCTE's Neural Acute Assay for Percentage of Network Bursts, Shafer Lab (AID 2284022);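 further: curves fitted for loss so actives lower network burst percentage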
Method in brief: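 On DIV 13 or 15, at least three wells of rat cortical neurons per compound are dosed at 0.03-40 uM. Spontaneous firing is detected at 8x rms noise for 40 min before and after dosing at 37 C. The percent change in network-burst spike share is reported.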

[17] = CCTE_Shafer_MEA_acute_cross_correlation_area: CCTE's Neural Acute Assay for Area of Cross Correlation, Shafer Lab (AID 2284024);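 further: area under pooled inter-electrode spike cross-correlation near zero lag as percent change from own baseline; curves fitted for loss of cross-correlation area so actives lower synchrony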
Method in brief: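 Extracellular recordings from cultured rat cortical neurons measure network synchrony as cross-correlation area; each well's post-compound value (0.03-40 uM, 40 min) is compared with its own 40 min baseline to give percent change.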

[18] = CCTE_Shafer_MEA_acute_cross_correlation_HWHM: CCTE's Neural Acute Assay for Cross Correlation at Half Width at Half Maximum, Shafer Lab (AID 2284026);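 further: percent change per well from pre-dose baseline in spike cross-correlogram half width; hits are a decrease in cross-correlogram half width relative to DMSO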
Method in brief: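 Percent change in cross-correlogram half width at half maximum, narrower meaning more synchrony, was derived per well from paired 40-min recordings before and during exposure to 0.03-40 uM compound in rat cortical cultures at 37 C.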

[19] = CCTE_Shafer_MEA_acute_synchrony_index: CCTE's Neural Acute Assay for Synchrony, Shafer Lab (AID 2284027);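 further: fitted for loss of signal so actives lower synchrony relative to DMSO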
Method in brief: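 Readout is percent change in the unitless network synchrony index (0 low, 1 high) between a 40-min baseline and a 40-min recording in compound. Cultures were primary rat cortical neurons on MEAs, treated at 0.03-40 uM on DIV 13 or 15.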

[20] = CCTE_Harrill_HTTr_Apoptosis_MCF7: CCTE's 6-hour Apoptosis Assessment for the High-Throughput Transcriptomics (HTTr) Platform, in MCF-7 cells cultured in DMEM + 10% fetal bovine serum, Harrill Lab (AID 2284011)
Method in brief: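 Apoptosis in MCF-7 cells grown in DMEM with 10% fetal bovine serum was scored after a six hour exposure by high content imaging of caspase-3/7 activation (CellEvent Caspase 3/7 Green), with DMSO serving as negative control and baseline.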

Measured: AC50

C[Si](Cn1cncn1)(c1ccc(F)cc1)c1ccc(F)cc1
inactive: [1] | [5] | [6] | [8] | [10] | [13] | [14] | [15]
active: [2] 10.3 µM | [3] 4.69 µM | [4] 4.69 µM | [7] 4.3 µM | [9] 7.68 µM | [11] 15.4 µM | [12] 4.31 µM | [16] 20 µM | [17] 1.67 µM | [18] 34.5 µM | [19] 4.26 µM

CCc1cccc(C)c1N(C(=O)CCl)C(C)COC (stereo unspecified)
inactive: [1] | [2] | [5] | [20] | [6] | [8] | [9] | [10] | [12] | [13] | [17]
active: [3] 27 µM | [4] 27 µM | [7] 14.8 µM | [11] 10.9 µM | [14] 10.8 µM | [15] 5.76 µM | [16] 21.9 µM | [18] 26.9 µM | [19] 8.13 µM

CCC(=O)Nc1ccc(Cl)c(Cl)c1
inactive: [1] | [2] | [5]

CCc1cccc(CC)c1N(COC)C(=O)CCl
inactive: [1] | [2] | [5] | [20]

CC(C)=CC1C(C(=O)OCN2C(=O)C3=C(CCCC3)C2=O)C1(C)C (stereo unspecified)
inactive: [1] | [2] | [3] | [4] | [5] | [20] | [6] | [7] | [8] | [9] | [10] | [13] | [14] | [15] | [16] | [17]
active: [11] 20 µM | [12] 26.1 µM | [18] 28.6 µM | [19] 25.1 µM

O=C(O)c1cc(Oc2ccc(C(F)(F)F)cc2Cl)ccc1[N+](=O)[O-]
inactive: [1] | [2] | [3] | [4] | [5] | [20] | [6] | [7] | [8] | [9] | [10] | [11] | [12] | [13] | [14] | [15] | [16] | [17] | [18] | [19]

— PubChem BioAssay (EPA / NIEHS)
